Results published in PubChem BioAssay AID1159580 (chemical genetic matrix, 2015).
In all, about 5,500 compounds went through this assay and about 2,000 (36%) were called active. Inconclusive results (about 18%) are left out. Cut-off read from the data, not from the text of the source: active = normalized growth mostly below about 0.91 (no sharp cut-off); inconclusive = no clear call, values can overlap the other calls; inactive = mostly above about 0.92. Some of the results follow.

Experiment: chemical genetic growth profiling, strain panel (AID 1159580);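 note: tested at 20 µM; growth read once vehicle control cultures reached saturation at 30 °C; 1 = growth at the plate median or of vehicle wells; lower values mean less growth of the strain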
Conditions: growth OD

Measured: normalized growth

COc1ccc2c(c1)OC/C(=C\c1ccc(OC)c(O)c1)C2=O
inactive: S. cerevisiae deletion strains, locus YJR066W, strain TOR1, active compounds read low 0.891 | S. cerevisiae deletion strains, locus YKL068W, active compounds read low 0.948 | S. cerevisiae deletion strains, locus YKR026C, strain gcn3, active compounds read low 0.946 | S. cerevisiae deletion strains, locus YKR091W, strain srl3, active compounds read low 0.962 | S. cerevisiae deletion strains, locus YLL026W, active compounds read low 0.931 | S. cerevisiae deletion strains, locus YLL041C, strain sdh2, active compounds read low 0.955 | S. cerevisiae deletion strains, locus YLR113W, strain HOG1, active compounds read low 0.909 | S. cerevisiae deletion strains, locus YLR357W, strain rsc2, active compounds read low 0.964 | S. cerevisiae deletion strains, locus YLR370C, strain arc18, active compounds read low 0.938 | S. cerevisiae deletion strains, locus YLR384C, strain iki3, active compounds read low 0.95 | S. cerevisiae deletion strains, locus YMR129W, active compounds read low 0.946 | S. cerevisiae deletion strains, locus YMR231W, strain pep5, active compounds read low 0.977 | S. cerevisiae deletion strains, locus YNL183C, strain NPR1, active compounds read low 0.924 | S. cerevisiae deletion strains, locus YNL209W, strain ssb2, active compounds read low 0.938 | S. cerevisiae deletion strains, locus YNL248C, strain rpa49, active compounds read low 0.902 | S. cerevisiae deletion strains, locus YNL322C, strain KRE1 (second series), active compounds read low 0.95 | S. cerevisiae deletion strains, locus YNR049C, strain mso1, active compounds read low 0.955 | S. cerevisiae deletion strains, locus YOL006C, strain TOP1, active compounds read low 0.563 | S. cerevisiae deletion strains, locus YOL012C, strain htz1 0.356 | S. cerevisiae deletion strains, locus YOR061W, strain CKA2, active compounds read low 0.93 | S. cerevisiae deletion strains, locus YOR080W, strain dia2, active compounds read low 0.925 | S. cerevisiae deletion strains, locus YOR231W, strain MKK1, active compounds read low 0.995 | S. cerevisiae deletion strains, locus YOR265W, strain rbl2, active compounds read low 0.941 | S. cerevisiae deletion strains, locus YPL240C, strain hsp82, active compounds read low 0.929 | S. cerevisiae deletion strains, locus YPL241C, strain CIN2, active compounds read low 0.958 | S. cerevisiae deletion strains, locus YPL256C, strain CLN2, active compounds read low 0.958 | S. cerevisiae deletion strains, locus YPR141C, strain kar3, active compounds read low 0.924
active: S. cerevisiae deletion strains, locus YKL009W, strain mrt4, active compounds read low 0.843 | S. cerevisiae deletion strains, locus YKL085W, strain MDH1 (second series), active compounds read low 0.915 | S. cerevisiae deletion strains, locus YKL085W, strain MDH1, active compounds read low 0.915 | S. cerevisiae deletion strains, locus YKL160W, strain elf1, active compounds read low 0.831 | S. cerevisiae deletion strains, locus YKL190W, strain CNB1, active compounds read low 0.81 | S. cerevisiae deletion strains, locus YKR001C, strain vps1, active compounds read low 0.651 | S. cerevisiae deletion strains, locus YLL001W, strain dnm1, active compounds read low 0.823 | S. cerevisiae deletion strains, locus YLR027C, strain aat2, active compounds read low 0.84 | S. cerevisiae deletion strains, locus YLR039C, strain RIC1, active compounds read low 0.51 | S. cerevisiae deletion strains, locus YLR058C, strain SHM2, active compounds read low 0.774 | S. cerevisiae deletion strains, locus YLR102C, strain apc9, active compounds read low 0.824 | S. cerevisiae deletion strains, locus YLR221C, strain rsa3, active compounds read low 0.841 | S. cerevisiae deletion strains, locus YLR258W, strain gsy2, active compounds read low 0.891 | S. cerevisiae deletion strains, locus YLR262C, strain YPT6 (second series), active compounds read low 0.719 | S. cerevisiae deletion strains, locus YLR262C, strain YPT6, active compounds read low 0.423 | S. cerevisiae deletion strains, locus YLR268W, strain sec22, active compounds read low 0.709 | S. cerevisiae deletion strains, locus YLR320W, strain mms22, active compounds read low 0.652 | S. cerevisiae deletion strains, locus YLR330W, strain CHS5, active compounds read low 0.467 | S. cerevisiae deletion strains, locus YLR342W, strain FKS1 (second series), active compounds read low 0.702 | S. cerevisiae deletion strains, locus YLR342W, strain FKS1, active compounds read low 0.885 | S. cerevisiae deletion strains, locus YLR371W, strain rom2, active compounds read low 0.584 | S. cerevisiae deletion strains, locus YLR418C, strain cdc73, active compounds read low 0.322 | S. cerevisiae deletion strains, locus YML016C, strain PPZ1, active compounds read low 0.791 | S. cerevisiae deletion strains, locus YML032C, strain rad52, active compounds read low 0.787 | S. cerevisiae deletion strains, locus YML120C, strain ndi1, active compounds read low 0.858 | S. cerevisiae deletion strains, locus YML124C, strain tub3, active compounds read low 0.865 | S. cerevisiae deletion strains, locus YMR058W, strain fet3, active compounds read low 0.846 | S. cerevisiae deletion strains, locus YMR078C, strain ctf18, active compounds read low 0.458 | S. cerevisiae deletion strains, locus YMR125W, strain sto1, active compounds read low 0.863 | S. cerevisiae deletion strains, locus YMR205C, strain PFK2, active compounds read low 0.768 | S. cerevisiae deletion strains, locus YMR223W, strain ubp8, active compounds read low 0.761 | S. cerevisiae deletion strains, locus YMR307W, strain GAS1, active compounds read low 0.557 | S. cerevisiae deletion strains, locus YNL067W, strain RPL9B, active compounds read low 0.774 | S. cerevisiae deletion strains, locus YNL071W, strain lat1, active compounds read low 0.369 | S. cerevisiae deletion strains, locus YNL233W, strain BNI4, active compounds read low 0.448 | S. cerevisiae deletion strains, locus YNL250W, strain rad50, active compounds read low 0.885 | S. cerevisiae deletion strains, locus YNL271C, strain bni1, active compounds read low 0.865 | S. cerevisiae deletion strains, locus YNL298W, strain CLA4, active compounds read low 0.895 | S. cerevisiae deletion strains, locus YNL307C, strain MCK1, active compounds read low 0.127 | S. cerevisiae deletion strains, locus YNL322C, strain KRE1, active compounds read low 0.793 | S. cerevisiae deletion strains, locus YNR052C, strain pop2, active compounds read low 0.885 | S. cerevisiae deletion strains, locus YOL147C, strain pex11, active compounds read low 0.542 | S. cerevisiae deletion strains, locus YOR001W, strain rrp6, active compounds read low 0.848 | S. cerevisiae deletion strains, locus YOR069W, strain VPS5, active compounds read low 0.807 | S. cerevisiae deletion strains, locus YOR070C, strain gyp1, active compounds read low 0.882 | S. cerevisiae deletion strains, locus YOR083W, strain WHI5, active compounds read low 0.869 | S. cerevisiae deletion strains, locus YOR106W, strain vam3, active compounds read low 0.847 | S. cerevisiae deletion strains, locus YOR136W, strain idh2, active compounds read low 0.796 | S. cerevisiae deletion strains, locus YOR144C, strain elg1, active compounds read low 0.766 | S. cerevisiae deletion strains, locus YOR184W, strain ser1, active compounds read low 0.472 | S. cerevisiae deletion strains, locus YOR270C, strain vph1, active compounds read low 0.661 | S. cerevisiae deletion strains, locus YOR290C, strain snf2, active compounds read low 0.789 | S. cerevisiae deletion strains, locus YOR316C, strain cot1, active compounds read low 0.882 | S. cerevisiae deletion strains, locus YPL051W, strain arl3, active compounds read low 0.836 | S. cerevisiae deletion strains, locus YPL055C, strain LGE1, active compounds read low 0.576 | S. cerevisiae deletion strains, locus YPL078C, strain atp4, active compounds read low 0.836 | S. cerevisiae deletion strains, locus YPL106C, strain sse1, active compounds read low 0.729 | S. cerevisiae deletion strains, locus YPR119W, strain clb2, active compounds read low 0.859 | S. cerevisiae deletion strains, locus YPR163C, strain tif3, active compounds read low 0.351 | S. cerevisiae deletion strains, locus YPR167C, strain met16, active compounds read low 0.811 | S. cerevisiae deletion strains, strain wtn01, active compounds read low 0.711 | S. cerevisiae strains, strain wild type, active compounds read low 0.663
